Reference: PubChem BioAssay AID624414 (National Center for Advancing Translational Sciences (NCATS), 2012)
In all, about 410,000 compounds went through this assay and about 480 (0.12%) were called active. No stated cut-off is given here; in the data, active means activation above about 50%; inconclusive means mostly about 30% to 49%; inactive means weaker than that. The entries come from a sample that favours actives as a whole.

Molecular target: Mucolipin-1 (Homo sapiens) (UniProt Q9GZU1)
Assay: qHTS for Agonists of the Human Mucolipin Transient Receptor Potential 1 (TRPML1); further: 0% is about no effect
Settings: TRPML1-expressing cells, Ca2+ dye fluorescence, FDSS; hits give high values
Description: Mutations of human Mucolipin transient receptor potential 1 (TRPML1) cause type IV mucolipidosis (ML4), a devastating neurodegenerative disease in young children. […] Currently, there is no treatment for ML4. […] Under physiological conditions, TRPMLs regulate membrane trafficking by transducing information about PI(3,5)P2 levels into changes in juxtaorganellar Ca2+, thereby triggering membrane fusion/fission events in the late endocytic pathways (endolysosomal trafficking). In addition, TRPML1 mediates release of Fe2+ from late endosomes and lysosomes, which is essential for cellular iron metabolism. Thus, impaired ion (Ca2+ and Fe2+) homeostasis underlies lysosomal dysfunction and ML4 phenotypes. In ML4 cells, the problem is twofold. First, defective Ca2+-dependent membrane trafficking due to TRPML1-deficiency causes accumulation of lipids and other bio-materials in the lysosome. The second strike comes from the lysosomal iron overload (due to impairment of TRPML1's Fe2+ conductivity), which converts the accumulated materials into the nondegradable (resistant to lysosomal degradation) lipofuscin (also called aging pigment) in the lysosome. Lipofuscin accumulation dramatically compromises the functions of lysosomes.
Niemann-Pick type C (NPC) disease is another lysosome storage disease (LSD) with severe neurodegeneration during the childhood. Currently, there is no cure for NPC. […] Thus, TRPML1 is likely to be an essential regulator of lysosome ion homeostasis. We specifically hypothesize that stimulating TRPML1's Fe2+/Ca2+ channel activity in the lysosome using synthetic agonists can alleviate neurodegeneration associated with ML4 or NPC.
To this end, a high throughput screen was developed in a miniaturized format to screen against the Molecular Libraries Small Molecule Repository (MLSMR) to find small molecules that act either as inhibitors or agonist against the TRPML1 channel.
NIH Chemical Genomics Center [NCGC]
NIH Molecular Libraries Probe Centers Network [MLPCN]
Assay Submitter (PI): Haoxing Xu, University of Michigan Ann Arbor
TRPML1-DL cells are dissociated from flasks, counted and, brought up to a density of 500,000 cells per mL of media containing a 1X Tet inducer. Using a Multidrop Combi, 3uL of this cell solution is dispensed to each well of a 1536 TC treated, black, clear bottom hi base plate for a final cell density of 1,500 cells per well. The assay plates are incubated overnight (approximately 16 hours) at 37 degrees C and 5% CO2. Using a Multidrop Combi, 2uL of ABD Ca8 no wash dye plus quencher is added to each well. The assay plates incubate at room temperature in the dark for 45-90 minutes. The assay plate is read on the FDSS using the following protocol: 10 second baseline read, 23nL of compounds and controls are added using 1536 pintool, agonist read for 110 seconds, 1 uL EC80 addition (4uM final 54-4 diluted in media), antagonist read for 110 seconds.

Mucolipin-1 (Homo sapiens), sequence (Q9GZU1 whole entry, looked up): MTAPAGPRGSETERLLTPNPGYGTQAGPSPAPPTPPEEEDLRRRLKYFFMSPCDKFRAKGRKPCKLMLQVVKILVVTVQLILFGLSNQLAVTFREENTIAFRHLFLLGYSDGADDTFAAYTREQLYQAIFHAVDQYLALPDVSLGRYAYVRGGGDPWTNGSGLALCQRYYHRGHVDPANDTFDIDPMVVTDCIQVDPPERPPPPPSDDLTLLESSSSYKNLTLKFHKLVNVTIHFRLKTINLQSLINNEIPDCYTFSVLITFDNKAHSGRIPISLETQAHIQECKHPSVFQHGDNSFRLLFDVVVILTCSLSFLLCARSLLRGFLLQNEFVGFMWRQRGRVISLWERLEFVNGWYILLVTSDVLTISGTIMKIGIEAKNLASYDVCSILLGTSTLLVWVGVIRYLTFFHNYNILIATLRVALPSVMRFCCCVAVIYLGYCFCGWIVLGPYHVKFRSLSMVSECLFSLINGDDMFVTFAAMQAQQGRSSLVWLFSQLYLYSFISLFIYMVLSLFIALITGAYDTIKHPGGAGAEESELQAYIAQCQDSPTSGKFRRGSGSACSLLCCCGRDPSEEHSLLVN

activation, inactive:
CN(C)c1cccc2ccccc12 -0.266%
COc1cc2nc(N3CCCN(C)CC3)nc(NC3CC3)c2cc1OC -0.539%
CCN(CC)c1ccc(/C=C/c2c(C)cnc3ccc(C)cc23)cc1 11.4%
CC1(C)CC(=O)c2cc(C(=O)NCc3ccccc3)c(=O)[nH]c2C1 -0.38%
O=C1CCC[C@@H]2C[C@@]3(C[C@@H]4CCN1[C@H]24)Nc1ccccc1NC3=NCc1ccccc1 0.0295%
COc1cc([N+](=O)[O-])ccc1NC(=S)N1CCN(c2ccccn2)CC1 0.452%
CCCN(CCC)c1nc2c(C)cccn2c(=O)c1/C=C1/SC(=S)N(Cc2ccco2)C1=O 17.6%
CC1(C)C=Cc2c(ccc(C(=O)/C=C/c3ccccc3)c2O)O1 19.2%
Cc1ccc(-c2nnc3ccc(SCC(N)=O)nn23)cc1 -0.578%
COc1ccc(/C=C/c2ccnc3ccccc23)cc1OC -0.507%
CCOC1=C2[C@H]([C@H]3C(=O)N(c4ccccc4)C(=O)[C@H]3C1)[C@@H](c1ccccc1)N(S(=O)(=O)c1ccc(C)cc1)[C@H]2c1ccccc1 -0.217%
Cc1ccc(CCNC(=O)Cn2c(-c3cccs3)cc3cc(F)ccc32)cc1 -0.443%
CCCCSc1ncnc2c1sc1nc(N3CCOCC3)c3c(c12)CCCC3 0.201%
Cc1csc(NCC(=O)c2c[nH]c3ccccc23)n1 -0.545%
COc1ccc(C(=O)NCC(c2ccc(N(C)C)cc2)N2CCc3ccccc32)c(OC)c1 (stereo not drawn) -0.0968%
CCc1ccc(C2CC(=O)c3c([nH]c(C(=O)OCc4ccc(C)cc4)c3C)C2)cc1 (stereo not drawn) 1.69%
N#Cc1ccc[n+](CC(=O)c2ccc(F)cc2)c1 1.03%
CN(C(=N)N)c1ccc(/C=C2\C=Cc3ccccc32)cc1 -0.285%
CCC(=O)N(Cc1ccccc1)c1ccccn1 -0.645%
NC(=O)c1ccc(NC(=O)COC(=O)C(Cc2ccccc2)NC(=O)c2ccccc2)cc1 (stereo not drawn) 4.33%
COc1ccc(OC)c(NC(=O)CSC2=Nc3ccccc3C3=NC(CC(=O)NCc4ccc(F)cc4)C(=O)N23)c1 (stereo not drawn) 2.38%
COc1ccccc1CNc1nccn(-c2ccc(F)cc2)c1=O 0.564%
Cc1cccc(-n2c(=O)c3c(c4cc(C)ccc4n3C)n(CC(=O)Nc3ccccc3Cl)c2=O)c1 1.58%
CC(=O)c1ccc[n+](C(C)CCC(C)[n+]2cccc(C(C)=O)c2)c1 (stereo not drawn) -0.159%
COc1cc2nc(C#Cc3nc4cc(OC)c(OC)cc4[nH]3)[nH]c2cc1OC -0.266%
CCN1CCN(c2ncc3c(n2)CC(c2ccccc2O)CC3=O)CC1 (stereo not drawn) -0.182%
C(=Nc1ccc(/C=C/c2ccnc3ccccc23)cc1)Nc1ccc(/C=C/c2ccnc3ccccc23)cc1 8.34%
Nc1ccc(/C=C/c2ccnc3ccccc23)c([N+](=O)[O-])c1 17.6%
Cc1ccc(Cn2cnc3c(cnn3C(C)(C)C)c2=O)c(F)c1 1.07%
CCN(CC)CCCC(C)Nc1ccnc2cc(Cl)ccc12 (stereo not drawn) 0.571%
CCn1c2ccccc2c2cc(CN3CCN(Cc4cccc(Cl)c4)CC3)ccc21 1.83%
O=C(Nc1ccc2nc(SCC(=O)N3CCCc4ccccc43)sc2c1)c1ccc(Cl)cc1 1.16%
O=C1C[C@H]2C=CCc3cccc(c32)CN1Cc1ccccc1 -0.974%
Clc1cccc[n+]1CCCC[n+]1ccccc1Cl -0.384%
CC(C)(C)c1ccc(C(=O)C[N+]2(C)CCCc3ccccc32)cc1 (stereo not drawn) -0.62%
CCC(C)N(c1ccc(/C=C/c2ccnc3ccccc23)cc1)C(C)CC (stereo not drawn) 18.2%
Cc1cc(=O)n(CC(=O)Nc2cccc([N+](=O)[O-])c2)c(-n2nc(C)cc2C)n1 1.21%
O=C(c1cnn2c1NC(=C1CC1)C=C2C(F)F)N1CCc2ccccc2C1 -0.995%
OC(CBr)CN1CCCCC1 (stereo not drawn) -0.38%
COC(=O)C(CC(C)C)NS(=O)(=O)c1cc(Br)ccc1Br (stereo not drawn) 1.9%
COc1ccc(S(=O)(=O)c2c(Nc3cccc(Cl)c3)sc(C(=O)c3ccccc3)c2N)cc1 14.6%
CNCCCOc1cc2nc(N3CCCN(C)CC3)nc(NC3CCN(C)CC3)c2cc1OC -0.513%
Nc1nc(N)c(N=O)c(N)n1 -0.147%
CCCCC(CCCC)c1ccc(C=Nc2ccc(/C=C/c3ccnc4ccccc34)cc2)cc1 5.8%
COc1ccc(C(=O)Nc2nonc2-c2ccc(OC)c(OC)c2)cc1Cl 2.17%
COc1cccc(C(=O)Nc2ccc(-c3cc(C(F)(F)F)nn3-c3ccccc3)cc2)c1 3.44%
COc1cc2[nH]c(C)c(CCN3CCN(c4ccccc4)CC3)c2cc1OC -0.545%
O=C(Nc1ccc([N+](=O)[O-])cc1)c1cnn2c1NC(=C1CC1)C=C2C(F)F -0.353%

activation, active:
CCOC1=C2CN(S(=O)(=O)c3ccc(C)cc3)[C@H](c3cccs3)C[C@H]2[C@H]2C(=O)N(c3ccccc3)C(=O)[C@H]2C1 64.2%
Cc1cccc(N2CCN(C(c3ccccc3)c3nnnn3CC3CCCO3)CC2)c1C (stereo not drawn) 83.5%
CC(C(=O)N1CCc2ccccc21)N(C)CC(=O)Nc1ccc(F)cc1 (stereo not drawn) 51.7%
CN(C(=O)CN(CCO)CC(=O)N(C)C(C)(C)Cc1ccccc1)C(C)(C)Cc1ccccc1 51.2%
CC(C)(C)OC(=O)N1CCC(c2c(C(=O)N3CCN(c4cccc(Cl)c4)CC3)cnn2-c2cccc(Cl)c2)CC1 69.8%
